From PubChem
Hits are enriched below; roughly 1.5% of the tested compounds scored in any of these assays.
EBV gp42 block = EBV gp42 inhibition; Q1HVG2; Fluorescence polarization binding assay, mP read-out; inhibition, % (tested at 21.74 µM); 0.42% of 220,000 active; in the data active = inhibition above about 50%
eLon inh = inhibitors of E. coli Lon protease; P0A9M0; purified E. coli Lon protease, fluorescence polarization; inhibition, % at 7.94 µM; 0.42% of 360,000 active; in the data active = inhibition above about 13%, passing the limit was not always enough;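 note: 0% = enzyme with probe and DMSO and 100% = no enzyme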
MEX-5 binding = C. elegans MEX-5 TCR-2 RNA binding activity. 0.38% of 300,000 active. activity score (negative = inhibition of binding), % at 10 µM. MEX-5/FITC-TCR2 RNA binding, fluorescence polarization; active compounds read low. Q9XUB2;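 active = inhibition past about -25% in most replicates, and total fluorescence under double the plate's negative control median, limit read from the data; inconclusive = replicates evenly split on the limit, or fluorescence at least double controls; inactive = too little inhibition in most replicates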;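 note: 0% = DMSO and -100% = 5 µM competing unlabeled TCR2 RNA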
MCL1 BIM primary = disrupts human MCL1 binding to BIM-BH3 peptide | inhibition, % at 10.9 µM | 0.68% of 320,000 active | AID 2057 | GST-MCL1 / FITC-Bim-BH3 fluorescence polarization | Q07820;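 active = inhibition above the mean inhibition of all tested compounds plus 3 SD, set per campaign, cut at about 40% in these data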;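 note: 0% = DMSO wells and 100% = unlabeled Bim-BH3 peptide control; higher means more loss of mP so more displacement of Bim peptide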
Bcl-xL primary = blocks human Bcl-xL binding to Bim BH3 peptide | Q07817 | 0.7% of 320,000 active | inhibition, % at 10.9 µM | GST-Bcl-xL / FITC-Bim BH3 peptide fluorescence polarization;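 active = inhibition above the mean of all tested compounds plus 3 SD, cutoff set per campaign, cut at about 30% in these data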;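 note: 0% = DMSO wells and 100% = unlabeled Bim-BH3 peptide competitor; inhibitors lower millipolarization by displacing the labeled peptide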
GLD-1 RNA inh = GLD-1-TGE RNA interaction inhibition (C. elegans); Q17339; purified GLD-1 + fluorescein TGE RNA, fluorescence polarization; inhibition, % at 5.96 µM; 0.44% of 320,000 active; AID 2280;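 active = percent inhibition above a per-plate cutoff, the plate mean of test compounds plus 3 SD, cut at about 30% in these data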;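 note: 0% = DMSO wells with GLD-1 and probe and 100% = wells lacking GLD-1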
Target sequence (Q17339 whole entry, looked up): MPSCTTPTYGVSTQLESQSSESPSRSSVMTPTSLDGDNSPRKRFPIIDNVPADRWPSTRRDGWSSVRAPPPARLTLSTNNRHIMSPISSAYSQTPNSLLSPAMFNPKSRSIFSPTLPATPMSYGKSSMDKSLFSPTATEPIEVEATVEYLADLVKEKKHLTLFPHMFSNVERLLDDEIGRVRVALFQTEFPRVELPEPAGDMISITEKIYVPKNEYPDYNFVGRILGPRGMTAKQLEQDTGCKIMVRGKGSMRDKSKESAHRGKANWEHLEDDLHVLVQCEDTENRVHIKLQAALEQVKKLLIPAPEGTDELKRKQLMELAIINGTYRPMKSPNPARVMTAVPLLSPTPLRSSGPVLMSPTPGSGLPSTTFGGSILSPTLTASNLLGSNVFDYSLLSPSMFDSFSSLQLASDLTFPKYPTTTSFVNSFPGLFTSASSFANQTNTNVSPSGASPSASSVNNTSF
* marks the source's active call; other numbers are inactive results; i = inactive; ? = inconclusive; nt = no result given.

SMILES	EBV gp42 block	eLon inh	MEX-5 binding	MCL1 BIM primary	Bcl-xL primary	GLD-1 RNA inh
C=CCN1C(=O)/C(=C\C=C2\N(C)c3ccccc3C2(C)C)SC1=S	90*	-108	-1	-133	-29	-31
CCc1c(C)nc(SCC(=O)NNC(=O)c2ccco2)[nH]c1=O	nt	1	-37*	8	4	2
O=C(NN1C(=O)c2ccccc2NC1c1ccccn1)c1ccc(Br)cc1 (stereo not drawn)	-19	4	-30*	-1	1	-1
O=C(Nc1nccs1)c1cccc(N2C(=O)c3cccc4c([N+](=O)[O-])ccc(c34)C2=O)c1	20	10	-4	47*	43*	69*
COc1ccc(C2CC(c3ccccc3)n3nc(NC(=O)c4cccs4)nc3N2)cc1 (stereo not drawn)	69*	1	1	6	6	5
N=c1c(C(=O)NC2CCCC2)cc2c(=O)n3ccccc3nc2n1C1CCCC1	-11	-7	-19	7	8	5
C[C@@H]1CN([C@@H](C)CO)C(=O)c2cc(C#CC(C)(C)O)cnc2O[C@@H]1CN(C)C(=O)c1ccccc1F	nt	-1	nt	nt	nt	nt
CCCc1cc(=O)[nH]c(-n2[nH]c3c(c2=O)CCCC3)n1	14	-22	-9	40	47*	29
N#Cc1cccc(NC(=O)c2cc(C3CCCCN3C(=O)c3ccccn3)on2)c1 (stereo not drawn)	nt	-3	nt	nt	nt	nt
CCN(CC)C(=O)c1sc2nc(-c3cccs3)cc(-c3cccs3)c2c1N	47	-2	-33*	2	1	-12
COCCCn1c(N)c(-c2nc3ccccc3n2C)c2nc3ccccc3nc21	-15	-47	-34*	-31	-2	-10
Cn1nc(C(=O)OCC(=O)Nc2ccc(Cl)cc2Cl)c2ccccc2c1=O	nt	17	nt	2	4	1
CSc1ncccc1C(=O)OCC(=O)N(CC(C)C)c1c(N)n(Cc2ccccc2)c(=O)[nH]c1=O	nt	-1	2	-5	-2	0
CCN(C(=O)CN1CCCc2cc(C)ccc21)c1c(N)n(Cc2ccccc2)c(=O)[nH]c1=O	nt	-19	nt	nt	nt	nt
Cc1ccc2c(c1)C(c1ccc(F)cc1)N(C(=O)c1ccccc1Br)CC(=O)N2 (stereo not drawn)	nt	2	3	9	5	5
OC(c1ccc(Cl)cc1)c1ncc(-c2ccccc2F)[nH]1 (stereo not drawn)	nt	2	nt	nt	nt	nt
COCCn1c(=O)[nH]c2cc(C(=O)NCCc3ccc(OC)c(OC)c3)ccc2c1=O	50*	-3	1	7	3	4
O=c1[nH]c2ccc(N=Cc3c(O)ccc4cc(Br)ccc34)cc2[nH]1	82*	-148	-1	nt	nt	nt
CCCCSCCCNC(=O)CS(=O)Cc1nc(-c2cccc(C)c2)oc1C (stereo not drawn)	-15	0	0	4	45*	4
CN(C(=S)NC(=O)c1ccccc1)c1c(N)n(Cc2ccccc2)c(=O)[nH]c1=O	5	-7	-1	7	7	-3
COc1cc(-c2nc3ccccn3c2/N=C/c2ccc(F)cc2)ccc1O	8	-7	-2	12	4	-2
CCOC(=O)C1CCN(C(=O)CCC(=O)NNc2nc3ccccc3c3nc(C)nn23)CC1	nt	3	-48*	7	7	0
Cc1cccc2cc(/C=C3\N=C(c4ccccc4)OC3=O)c(N3CCOCC3)nc12	135*	7	-9	-6	2	-8
Cc1ccc(C)c(S(=O)(=O)NC(C)CCc2ccccc2)c1 (stereo not drawn)	nt	11	0	-9	3	0
Cc1oc(C)c2c(=O)ccc3c(c12)OC(N)=C(C#N)C3c1ccccc1 (stereo not drawn)	-14	-10	-7	39	32*	9
SMILES	EBV gp42 block	eLon inh	MEX-5 binding	MCL1 BIM primary	Bcl-xL primary	GLD-1 RNA inh
O=C1c2cccc3c([N+](=O)[O-])ccc(c23)C(=O)N1CCc1ccccn1	14	4	-1	4	7	7
COC(=O)C1=C(C)N(Cc2ccccc2)C(=NCc2ccc(OC)cc2)N[C@H]1c1ccccc1	nt	-11	nt	nt	nt	-7
N#C/C(=C\c1ccccc1[N+](=O)[O-])C(=O)NC1CCCCC1	-14	15	0	31	31*	26
COc1ccc(N2C(=O)[C@H]3[C@@H](C2=O)C2c4ccccc4C=NN2[C@H]3C(=O)C(C)(C)C)cc1 (stereo partly drawn)	-8	3	0	4	1	4
CCN(CC(=O)NCc1ccc(Cl)cc1)C(=O)c1ccc(C#N)cc1	nt	-1	2	0	5	-2
O=C(C(NS(=O)(=O)c1cccs1)c1ccccc1)N1CCN(c2ccccc2)CC1 (stereo not drawn)	-2	7	4	34	31*	20
